Laboratory results published in PubChem BioAssay (NCI).
About 79,000 compounds went through this panel and 15% of them were active in at least one assay; those are over-represented in the sample as a whole. No stated cut-off is given here; in the data, active means growth inhibition above about 70%; inactive means the rest.

Key:
[1] = NCI Yeast Anticancer Drug Screen. Data for the rad50 strain (AID 155);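 further: 0% = growth of vehicle-only cultures of the same strain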; conditions: S. cerevisiae rad50 strain growth inhibition; at 50.0 µM; stronger effect = higher value
Outline: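 Yeast carrying a defined DNA repair defect were exposed to test compounds, and growth was compared with vehicle-treated controls to give percent inhibition.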

[2] = NCI Yeast Anticancer Drug Screen. Data for the mec2-1 strain (AID 157); conditions: S. cerevisiae mec2-1 strain, at 50.0 µM, stronger effect = higher value
Outline: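 Test agents were screened against the mec2-1 yeast strain, with defined DNA repair or cell cycle alteration. Growth was scored as inhibition against vehicle-only controls.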

[3] = NCI Yeast Anticancer Drug Screen. Data for the sgs1 mgt1 strain (AID 161);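 further: 0% = growth of cultures given vehicle only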; conditions: S. cerevisiae sgs1 mgt1 strain, at 50.0 µM, stronger effect = higher value
Outline: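 Mutant yeast exposed to compound; growth scored against vehicle-only wells.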

[4] = NCI Yeast Anticancer Drug Screen. Data for the cln2 rad14 strain (AID 165);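 further: 0% = growth equal to vehicle treated cultures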; conditions: S. cerevisiae cln2 rad14 strain, at 50.0 µM, stronger effect = higher value
Outline: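 Growth of compound-exposed yeast (cln2 rad14 genotype) measured and expressed as inhibition relative to vehicle.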

[5] = NCI Yeast Anticancer Drug Screen. Data for the bub3 strain (AID 167); conditions: S. cerevisiae bub3 mutant strain, at 50.0 µM, stronger effect = higher value
Outline: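 Compounds were applied to a genetically altered yeast strain carrying a cell-cycle control defect. Growth inhibition was scored against vehicle-treated controls.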

[6] = NCI Yeast Anticancer Drug Screen. Data for the mlh1 rad18 strain (AID 175); conditions: S. cerevisiae mlh1 rad18 strain growth inhibition; at 50.0 µM; stronger effect = higher value
Outline: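 In this whole-cell yeast screen, a strain with altered DNA damage repair is challenged with compound, and its growth is measured against matched vehicle-treated controls.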

Measured: growth inhibition

CCCC(NC(=O)CN)C(=O)O (stereo unspecified)
inactive: [1] 14.8% | [2] 19.1% | [3] 2% | [4] -50% | [5] -29.4% | [6] 6.5%

O=C(c1ccccc1)C1CCCCN1C(=O)c1ccccc1 (stereo unspecified)
inactive: [1] -13.8% | [2] -8.3% | [3] -4.6% | [4] -17.3% | [5] 27.9% | [6] -21.9%

C=CC1=C(C)C2=NC1=CC1=NC(=CC3=C(C)C4=C(O)C(C(=O)OC)C(=C5NC(=C2)C(C)C5CCC(=O)OC/C=C(\C)CCCC(C)CCCC(C)CCCC(C)C)C4=N3)C(CC)=C1C (stereo unspecified)
inactive: [1] -17.7% | [2] -33.4% | [3] -49.8% | [4] 3.4% | [5] -29.1% | [6] -20.9%

CC1SCC(=O)N1c1nncs1 (stereo unspecified)
inactive: [1] -3.05% | [2] -0.75% | [3] -51.9% | [4] -46.2% | [5] -2.1% | [6] -46.6%

CC(C)N1CCN(c2ccncc2S(=O)(=O)N2CCCCC2)CC1
inactive: [1] -14.1% | [2] -23.2% | [3] -12.3% | [4] -5.5% | [5] -21.9% | [6] -30.4%

Nc1ccc2c(c1)C1Oc3ccccc3CC1CO2 (stereo unspecified)
inactive: [1] 33% | [2] 6.55% | [3] 20.1% | [4] 8.05% | [5] 12.8% | [6] 47.2%

CCSc1nnc2c(-c3ccccc3)n[nH]c2n1
inactive: [1] -0.75% | [2] -0.05% | [3] -21.8% | [4] -25.9% | [5] -27.6% | [6] -12.1%

CSc1nc(NC(=O)O)c(N(C(C)=O)C(=O)O)c(=O)n1C
inactive: [1] -15.3% | [2] 0.6% | [3] 4.55% | [4] 19.7% | [5] -9.35% | [6] -13.5%

CC(=O)C1=C(O)C2(O)C(=O)c3c(c(C)c4ccc(C)c(O)c4c3O)CC2C(N)C1=O (stereo unspecified)
inactive: [1] 9.85% | [2] 38.1% | [3] 14.2% | [4] 11.7% | [5] 19% | [6] 4%

COc1cc(OC)c(NC2=CC(c3ccc(Cl)cc3)OC2=O)cc1Cl (stereo unspecified)
inactive: [1] 27.3% | [2] 1.85% | [3] 12.8% | [4] -3.6% | [5] 1.4% | [6] 17.8%

CC1C(=NO)C(C)C(c2ccccc2)N(N=O)C1c1ccccc1 (stereo unspecified)
inactive: [1] -12.6% | [2] -20.5% | [3] -6.1% | [4] 3.25% | [5] 0.45% | [6] 26.4%

CC(C)C(C)NC(=O)C(C)(C)C(C)(C)C (stereo unspecified)
inactive: [1] -4.85% | [2] -6.35% | [3] 10.6% | [4] -11.2% | [5] -0.7% | [6] -5.55%

COc1cc(OC)c(C(=O)c2ccccc2N)c(OC)c1
inactive: [1] -3.2% | [2] -0.35% | [3] -1.5% | [4] 6.55% | [5] -8.45% | [6] 9.4%

Cc1cccc(C2=NC(=C3CCCCC3)C(=O)O2)c1
inactive: [1] 4.5% | [2] 6.6% | [3] 5.8% | [4] 12.2% | [5] 4% | [6] 20.9%

CCOC(=O)NC1c2ccccc2Oc2ccccc21
inactive: [1] -4.5% | [2] -5.4% | [3] 4.95% | [4] -16.3% | [5] 11% | [6] 2.3%

O=C(O)c1ccc(O)cc1O
inactive: [1] 12.8% | [2] 18.6% | [3] -25.2% | [4] -29.4% | [5] -4.65% | [6] -2.5%

O=C(O)CCC(=O)C(Cc1ccccc1)NC(=O)c1ccccc1 (stereo unspecified)
inactive: [1] -14.4% | [2] -16.6% | [3] -10.1% | [4] -4.05% | [5] 6.1% | [6] -10.4%

CCCCCCCCCCCCCCCCC1=CC(=O)C=C(OC)C1=O
inactive: [1] 13.4% | [2] 1.45% | [3] 23.4% | [4] -36% | [5] -0.15% | [6] 15.6%

CC(=O)NC1(C)C(=O)N=C(N)N=C1N (stereo unspecified)
inactive: [1] 11.2% | [2] 4.3% | [3] 11.1% | [4] -29.8% | [5] -4.9% | [6] 8.8%

Cc1nc2ccccc2nc1C
inactive: [1] -15.2% | [2] -1.8% | [3] -8.85% | [4] 1.2% | [5] -2.35% | [6] 4.85%

C[N+](C)(C)C1=CC=CC=C1.Br[Br-]Br
inactive: [1] 22.5% | [2] -29.6% | [3] 0.15% | [4] 4.7% | [5] 11.6% | [6] -2.25%

COc1ccc(N=Cc2c(O)ccc3ccccc23)cc1
inactive: [1] 12% | [2] 48% | [3] 43.1% | [4] 0.95% | [5] 32% | [6] 63%

Cc1cccc(C)c1C
inactive: [1] 4.8% | [2] -5% | [3] 9.85% | [4] -3.05% | [5] -0.65% | [6] -15.1%

CC(=O)OCC1OC(n2cc(CBr)nn2)C(OC(C)=O)C(OC(C)=O)C1OC(C)=O (stereo unspecified)
inactive: [1] 0.3% | [2] 4.9% | [3] -24.1% | [4] -13.6% | [5] 1.7% | [6] -19.9%

CCCCCCO/N=C\c1c2c(O)c3c(O)c(C)c4c(c3c1O)C(=O)C(C)(O/C=C\C(OC)C(C)C(OC(C)=O)C(C)C(O)C(C)C(O)C(C)/C=C\C=C(\C)C(=O)N2)O4 (stereo unspecified)
inactive: [1] 25.2% | [2] 63.4% | [3] 36.6% | [4] 54% | [5] 26.2% | [6] 53.9%

CCN(CC)CCOC(=O)c1ccc(N=Nc2cc(NC(C)=O)ccc2O)cc1
inactive: [1] 3.35% | [2] -3.7% | [3] -0.7% | [4] 4.15% | [5] 2.35% | [6] 5.05%

Oc1ccc(Br)cc1CNC1CCCCC1
inactive: [1] 58.5% | [2] 31.8% | [3] 61.1% | [4] -9.9% | [5] 27.1% | [6] 24.1%

Clc1ccc(N=Cc2ccccc2Cl)cc1
inactive: [1] 34.8% | [2] 16.1% | [3] 25.2% | [4] -13.7% | [5] 42% | [6] 19.7%

COC(=O)CC(NC(=O)OCc1ccccc1)C(=O)NCC(=O)NCC(=O)O (stereo unspecified)
inactive: [1] 15.8% | [2] 12.7% | [3] -5.65% | [4] 14.3% | [5] -4.7% | [6] 2.5%

CC(=O)NCC(N)=S
inactive: [1] 5.85% | [2] -24.1% | [3] 0.65% | [4] -1.55% | [5] 5.3% | [6] 4%

Nc1nc2c(nnn2-c2ccc(Cl)cc2)c(=O)[nH]1
inactive: [1] -4.3% | [2] -4.15% | [3] -5.85% | [4] -25.1% | [5] -0.5% | [6] -6.25%

CC(C)CCOC(=O)c1ccccc1OC(=O)Nc1ccc(Cl)cc1[N+](=O)[O-]
inactive: [1] -18.9% | [2] -16.3% | [3] -20.4% | [4] -41.4% | [5] 0.05% | [6] -11.3%

Cc1cccc(C(=O)O)c1[N+](=O)[O-]
inactive: [1] 10.4% | [2] 1.05% | [3] -8.25% | [4] -8.35% | [5] -14% | [6] 7.1%

CC(=O)Nc1cc2cc(NS(=O)(=O)c3ccc(Cl)c(Cl)c3)ccc2oc1=O
inactive: [1] 8.35% | [2] -1.55% | [3] 0.35% | [4] 19.9% | [5] -4% | [6] 10.4%

CC(=O)NNc1nc(C)c(C(=O)NNC(=O)C(=O)Nc2ccc(Cl)cc2)s1
inactive: [1] 27% | [2] -0.4% | [3] 16.5% | [4] -63.2% | [5] 20% | [6] 22.9%

CCc1cccc(C)c1NC(=S)NC(=O)c1ccccc1C(=O)NC(=S)Nc1c(C)cccc1CC
inactive: [1] 12.3% | [2] 7.7% | [3] 0.95% | [4] 20.9% | [5] 11.8% | [6] 20.4%

Cc1csc(=S)n1C
inactive: [1] -15.2% | [2] -3.2% | [3] -17.6% | [4] -5.8% | [5] -12% | [6] 0.4%

CCOc1ccccc1NC(=O)C1=C(C)NC(C)=C(C(=O)Nc2ccccc2OCC)C1c1ccc2c(c1)OCO2
inactive: [1] 9.5% | [2] 44.5% | [3] 41.3% | [4] 23.2% | [5] 43.1% | [6] 39.9%

CCOC(=O)C1=C(C)Oc2cc3c(cc2C1c1ccc(OC)cc1)OCO3 (stereo unspecified)
inactive: [1] 3.9% | [2] 5.8% | [3] 23.5% | [4] -39.8% | [5] 31.4% | [6] 6.65%

O=C(O)/C=C/c1c2ccc(=O)c(O)c-2oc2c(O)c(O)ccc12
inactive: [1] 36.4% | [2] 24.4% | [3] 13.9% | [4] -23.9% | [5] 10.2% | [6] 44.8%

CCC/C(=N/NC(=O)C(N)=O)C(CC)C(=O)CCC(=O)N(Cc1ccccc1)Cc1ccccc1 (stereo unspecified)
inactive: [1] -17.6% | [2] -15.6% | [3] -26.6% | [4] 10.8% | [5] -10.4% | [6] -21.3%
